Shiga inhibitor – inhibitors of Shiga toxin in Vero cells. Vero cells, Shiga toxin protein synthesis inhibition reporter. inhibition, % at 38.7 µM. 290,000 compounds, 9.2% hits; in the data active means inhibition mostly above about 28%, no sharp cut-off; inactive means mostly below about 43%; further: 0% is about no effect
Pf growth 96h – P. falciparum growth inhibition at 96 hour, primary screen for plastid delayed-death inhibitors; P. falciparum luciferase reporter growth, 96 h; Potency, µM (series often up to 28.7 µM), for inactives: at the top dose activity change, negative = inhibition, most hits filed as inhibitors; 320,000 compounds, 6.9% hits; further: potency means the concentration at half of the fitted maximal effect; on the % scale 0 is the no-effect control and ±100 the full control effect
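Erythrocytes infected with luciferase-expressing P. falciparum were dispensed at 2% hematocrit and 0.05% parasitemia (final), then incubated with compounds 96 hours at 37 C in 5% CO2. Luminescence after detection reagent addition reported growth.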
HCV inhibitor – HCV inhibition; Potency, µM (series often up to 41.8 µM), for inactives: at the top dose activity change, negative = inhibition, hits mostly inhibitors; 340,000 compounds, 3.4% hits; AID 651820; Huh7.5.1 HCVcc-Cre infection, luciferase reporter, 44 h; further: potency means the concentration at half of the fitted maximal effect; on the % scale 0 is the no-effect control and ±100 the full control effect
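Infectious HCVcc-Cre (~0.5 moi) was added to cells just after compound, with cells seeded 4 h earlier at 1,000 per well. Luciferase activity after 44 h culture reported infection; substrate was incubated 15 min at room temperature before reading.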
Cycloheximide cs – counter-screen hit for Shiga toxin inhibitors, cycloheximide; cell reporter, cycloheximide protein synthesis inhibition counterscreen; max response, %; 300,000 compounds, 12% hits; in the data active means max response mostly above about 13%, no sharp cut-off; inactive means mostly below about 14%; further: read at 38.3 µM for the half of the compounds with a filed dose; 0% is about no effect
Pf growth 48h – inhibits P. falciparum growth in the first generation, 48 h; P. falciparum luciferase growth in erythrocytes, 48 h; Potency, µM (top dose mostly 28.7 µM), inactives show at the highest dose activity change, negative = inhibition, most hits filed as inhibitors; 310,000 compounds, 5.9% hits; AID 504832; further: potency means the concentration at half of the fitted maximal effect; on the % scale 0 is the no-effect control and ±100 the full control effect
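In quantitative HTS format, infected erythrocytes bearing luciferase-reporter parasites were treated for a single generation at 37 C. Luminescence after adding detection reagent served as the growth measure.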
HCMV antiviral – inhibitors of human cytomegalovirus. HFF cells, HCMV-luciferase reporter, 72 h; hits give low values. activity change, negative = inhibition, % at 57.5 µM. 410,000 compounds, 4.5% hits; in the data active means activity change below about -60%; inconclusive means no clear call, values can overlap the other calls; inactive means above about -39%; further: on the % scale 0 is the no-effect control and ±100 the full control effect
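Cell-based, HFFs, 1000 cells/well, 16 h 37C; cpds in DMSO + HCMV-luc, MOI 1 PFU/cell; 72 h 37C; OneGlo luminescence after 5 min RT; norm. to buffer vs Salinomycin 10uM.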
* marks the source's active call; other numbers are inactive results; [ ] = another dose, or the depositor's remark. The list is not random: actives were taken first. Their share in the collection is about 21%. Unless noted, the call rests on the fitted dose curve; in most records, active means well fitted inhibition curve with a large enough effect; inconclusive means small, poorly fitted or top-dose-only effect, or another doubt; inactive means no such curve, though single readings can be large or run the other way.

What do the screens show for `O=C(N/N=C1/CN2CCC1CC2)c1cccc(O)c1`?
Shiga inhibitor: 70.1*; Pf growth 96h: 0.0%; HCV inhibitor: 13.6%; Cycloheximide cs: 36.4*; HCMV antiviral: 6.0

How did CC(=O)C1=C(C)N(Cc2ccc(Cl)cc2)C(=S)NC1c1cccc(Br)c1 (configuration not stated) do in these assays?
HCMV antiviral: -9.0

How did CC(C(=O)NC1CCCC1)N1CCN(S(=O)(=O)c2ccc(C(C)(C)C)cc2)CC1 (configuration not stated) do in these assays?
Pf growth 96h: 1.47µM*; HCV inhibitor: 11.4%; Pf growth 48h: 1.47µM*; HCMV antiviral: -17.2

Results for CN(CCC#N)C(=O)c1cc2c(s1)-c1ccccc1SC2 ?
Shiga inhibitor: 80.6*; Pf growth 96h: 165.1%; HCV inhibitor: inconclusive; Cycloheximide cs: 51.7*; Pf growth 48h: 152.6%; HCMV antiviral: -15.6

Results for CCn1c(C)[n+](CC)c2ccc(C(=O)N(C)c3ccccc3)cc21 ?
Shiga inhibitor: 13.3; Pf growth 96h: 18.3%; HCV inhibitor: 14.7%; Cycloheximide cs: 8.8; Pf growth 48h: -17.5%; HCMV antiviral: 2.9

Results for Cc1cc(C)nc(SCc2nnc(SCC(=O)Nc3nc(-c4ccccc4)cs3)n2C)n1 ?
Shiga inhibitor: -3.1; Pf growth 96h: -26.7%; HCV inhibitor: inconclusive; Cycloheximide cs: -2.7; Pf growth 48h: inconclusive; HCMV antiviral: 113.2

How did Cc1c(CN(C)Cc2cn(C)nc2-c2ccccc2F)[nH]c2ccccc12 do in these assays?
Shiga inhibitor: -17.7; Pf growth 96h: 3.7µM*; HCV inhibitor: -1.2%; Cycloheximide cs: -2.0; Pf growth 48h: -8.9%; HCMV antiviral: -22.3

What do the screens show for `Cn1cccc1C(=O)NNC(=O)COc1ccccc1F`?
Shiga inhibitor: 86.4*; Pf growth 96h: 150.1%; HCV inhibitor: 6.2%; Cycloheximide cs: 32.8*; Pf growth 48h: 139.6%

Results for CCC1(c2ccccc2)NC(=O)N(CC(=O)Nc2ccc(S(N)(=O)=O)cc2)C1=O (configuration not stated) ?
Shiga inhibitor: 26.3; Pf growth 96h: -1.7%; HCV inhibitor: inconclusive; Cycloheximide cs: -4.8; Pf growth 48h: 12.1%; HCMV antiviral: 10.5

How did CCn1c(SCc2ccccc2Cl)nc2ccccc21 do in these assays?
Shiga inhibitor: 26.3; Pf growth 96h: 121.4%; HCV inhibitor: inconclusive; Cycloheximide cs: 34.6*; Pf growth 48h: 32.9%; HCMV antiviral: 13.1

What do the screens show for `COc1cccc(Nc2ncnc3sc(C)cc23)c1`?
Shiga inhibitor: 74.6*; Pf growth 96h: -6.4%; HCV inhibitor: -28.1%; Cycloheximide cs: 41.3*; Pf growth 48h: inconclusive; HCMV antiviral: 0.0

What do the screens show for `C/C(=N\Nc1ccc(C(=O)c2c(C)cc3ccccn23)cc1[N+](=O)[O-])c1ccc(O)cc1`?
Shiga inhibitor: -6.6; Pf growth 96h: inconclusive; HCV inhibitor: -6.6%; Cycloheximide cs: -5.0; Pf growth 48h: 9.28µM*; HCMV antiviral: 20.5

What do the screens show for `CCOc1cc([N+](=O)[O-])cc2c1C(=O)Nc1ccccc1O2`?
Shiga inhibitor: 30.3; Pf growth 96h: inconclusive; HCV inhibitor: inconclusive; Cycloheximide cs: 25.3*; Pf growth 48h: inconclusive; HCMV antiviral: 58.0

How did Cc1ccc(Nc2cc(C)nc(NCc3ccccc3)n2)cc1 do in these assays?
Shiga inhibitor: -4.7; Pf growth 96h: 43.6%; HCV inhibitor: 10µM*; Cycloheximide cs: -1.0; Pf growth 48h: 0.657µM*; HCMV antiviral: -83.5*

How did COc1ccc(NC(=O)Nc2ccc(OC)cc2)cc1 do in these assays?
Shiga inhibitor: 67.4*; Pf growth 96h: 79.3%; HCV inhibitor: 23.7%; Cycloheximide cs: 21.9*; HCMV antiviral: 10.7

What do the screens show for `Cc1cc(O)c(C(=O)Cc2csc(C)n2)c(O)c1`?
Shiga inhibitor: 82.7*; Pf growth 96h: inconclusive; HCV inhibitor: 10.6%; Cycloheximide cs: 38.9*; Pf growth 48h: inconclusive; HCMV antiviral: 41.9

How did CC1CC=CC2C1C(=O)N(Cc1ccccc1)C2c1ccc2ccccc2c1Br (configuration not stated) do in these assays?
Shiga inhibitor: -2.2; Cycloheximide cs: 8.6

What do the screens show for `CCOC(=O)C1(CCOC)CCN(Cc2ccncc2)CC1`?
Shiga inhibitor: -3.5; Pf growth 96h: -2.8%; HCV inhibitor: 16.8%; Cycloheximide cs: -1.2; Pf growth 48h: -0.7%; HCMV antiviral: 7.1

What do the screens show for `Cc1ccc(NCC2(N=Cc3ccccc3)OC(CO)C(O)C2O)cc1` (configuration not stated)?
HCV inhibitor: 3.9%; HCMV antiviral: -15.9

What do the screens show for `CN(C)/C=C1/Sc2ccccc2C1=O`?
Shiga inhibitor: 34.1; HCV inhibitor: 15.1%; Cycloheximide cs: 31.9*; Pf growth 48h: 11.0%; HCMV antiviral: 10.9

What do the screens show for `O=C1CC(NS(=O)(=O)c2cccs2)CN1c1cccc(F)c1` (configuration not stated)?
Pf growth 96h: 15.9%; HCV inhibitor: -4.3%[8.37 µM]; Pf growth 48h: -3.1%; HCMV antiviral: -7.4

What do the screens show for `O=C(Nc1ccc2nc(-c3ccc(Br)o3)[nH]c2c1)c1cccs1`?
Shiga inhibitor: 52.4*; Pf growth 96h: inconclusive; HCV inhibitor: inconclusive; Cycloheximide cs: 44.8*; Pf growth 48h: inconclusive; HCMV antiviral: -9.7

How did O=C(N/N=C/c1ccncc1)c1ccncc1 do in these assays?
HCV inhibitor: 14.2%; HCMV antiviral: -14.3

How did CC1(C(=O)Nc2ccc3[nH]ncc3c2)CCN1C(=O)C1(c2ccccc2)CC1 (configuration not stated) do in these assays?
HCMV antiviral: -98.0*

Results for O=S(=O)(CCSc1nc2ccccc2o1)c1nc2ccccc2s1 ?
Shiga inhibitor: -13.1; Pf growth 96h: inconclusive; HCV inhibitor: 11.2µM*; Cycloheximide cs: -2.9; Pf growth 48h: 13.1µM*; HCMV antiviral: 32.1

What do the screens show for `Cc1nn(C(C)C)c(C)c1CN1CCC(C(=O)Nc2cccc(-c3cccc(F)c3)c2)CC1`?
Shiga inhibitor: -27.9; Pf growth 96h: -17.1%; HCV inhibitor: 10µM*; Cycloheximide cs: -4.2; Pf growth 48h: inconclusive; HCMV antiviral: 30.5

Results for CCc1ccc(-c2nc(CS(=O)CC(=O)NC3CCCCCC3)c(C)o2)cc1 (configuration not stated) ?
Shiga inhibitor: 14.8; Pf growth 96h: 8.28µM*; HCV inhibitor: -18.3%; Cycloheximide cs: 14.4*; Pf growth 48h: 20.7%; HCMV antiviral: -25.1

How did O=C(N/N=C/c1ccc(OC(=O)c2cccs2)cc1)c1cccc(F)c1 do in these assays?
Shiga inhibitor: 31.2; Pf growth 96h: 31.1%; HCV inhibitor: 7.5%; Cycloheximide cs: 47.0*; Pf growth 48h: 58.4%; HCMV antiviral: 16.2

Assay outcomes from PubChem.
